# Source: PubChem (National Center for Advancing Translational Sciences (NCATS))
# Shown are actives, neighbours in structure and some others; about 19% of the full set was active somewhere.
# DT40 TDP1 no CPT = qHTS for Inhibitors of human tyrosyl-DNA phosphodiesterase 1 (TDP1): qHTS in cells in absence of CPT; hit rate 15% among 420,000; Potency, µM (doses to about 46.2 µM), for the others: at the highest dose activity change, negative = growth inhibition, actives largely listed as inhibitors; DT40 Tdp1-/- hTDP1 cells, no CPT, ATP luminescence, 48 h; AID 686978, 2013; note: potency is the fitted concentration of half-maximal effect; nearly all actives have a fitted effect of over 55% in size
#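 Compound effects on proliferation are scored in DT40 Tdp1-/-;hTDP1 cells in the absence of CPT. ATP levels (CellTiter-Glo luminescence) are recorded after a ≥48 hr, 37 °C incubation.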
# HT1080-NT tox = qHTS for induction of synthetic lethality in tumor cells producing 2HG: qHTS for the HT-1080-NT fibrosarcoma cell line; HT-1080-NT fibrosarcoma viability, CellTiter-Glo ATP luminescence, 48 h; Potency, µM (series often up to 46.1 µM), without a hit: top-dose activity, negative = less viability, actives largely listed as cytotoxic; hit rate 1.6% among 360,000;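 note: NT is the 2HG producing partner of a matched IDH1 knockdown line; potency is the fitted concentration of half-maximal effect; 0% = DMSO-treated cells and -100% = media-only wells without cells; nearly all actives have a fitted effect of over 55% in size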
#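 HT-1080-NT fibrosarcoma cells (2HG-overproducing), 750 cells/well in RPMI with 5% FBS, dosed after 2 h and incubated 48 h at 37C. CellTiter-Glo luminescence normalized to DMSO and no-cell wells; concentration-response curves fitted and classed.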
# HT1080 IDH1KD tx = qHTS for induction of synthetic lethality in tumor cells producing 2HG: qHTS for the HT-1080-IDH1KD cell line; Potency, µM (doses to about 46.1 µM), inactives show at the highest dose activity, negative = toxicity, most hits filed as cytotoxic; hit rate 2% among 360,000; AID 686971, 2013; HT-1080 IDH1 knockdown viability, ATP luminescence, 48 h;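 note: potency is the fitted concentration of half-maximal effect; 0% = DMSO wells and -100% = cell-free medium wells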
#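 Using the IDH1-knockdown HT-1080 line run in the same batch and compound series as the NT line, viability after 48 h at 37 °C was determined by CellTiter-Glo luminescence and expressed as % activity.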
# IL-1B inflam inh = qHTS for Inhibitors of Inflammasome Signaling: IL-1-beta AlphaLISA Primary Screen; THP-1 LPS/ATP IL-1B secretion, AlphaLISA, 16 h; active compounds read low; activity change, % at 57.5 µM; hit rate 4.7% among 360,000; AID 743279, 2014; in the data active = activity change below about -50%; inconclusive = mostly about -30% to -49%
#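 Secreted IL-1B measured by AlphaLISA bead assay after 16 h compound exposure of THP-1 cells; compounds (final up to 57.5 uM) added 1 h before LPS (250 ng/mL) and ATP (1.25 mM) stimulation; lower signal means less secretion.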
# TDP1 cell CPT = qHTS for Inhibitors of human tyrosyl-DNA phosphodiesterase 1 (TDP1): qHTS in cells in presence of CPT. chicken DT40 Tdp1-/-;hTDP1 cells + 20 nM CPT, ATP luminescence, 48 h. hit rate 12% among 420,000. Potency, µM (titrated, usually from 46.2 µM), for inactives: top-dose activity change, negative = growth inhibition, hits mostly inhibitors; note: potency is the fitted concentration of half-maximal effect; nearly all actives have a fitted effect of over 55% in size
#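 Chicken DT40 Tdp1-/- cells complemented with human TDP1, 400 cells/well, exposed to compounds plus 20 nM camptothecin for at least 48 h at 37 C; viability read as ATP content by CellTiter-Glo luminescence.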
# The depositor's hits bear a star; i = inactive; u = inconclusive; x = no result shown; [ ] = dose if it differs, or a comment. Unless noted, calls come from the whole dose curve; as a rule, active = well fitted curve in the direction sought with a large enough effect; inconclusive = small, poorly fitted or top-dose-only effect, or another doubt; inactive = no such curve, though single readings can be large; an effect the other way counts as inactive or inconclusive. Unless noted, % is set by controls: 0 for no effect and ±100 for the full control effect.
SMILES,DT40 TDP1 no CPT,HT1080-NT tox,HT1080 IDH1KD tx,IL-1B inflam inh,TDP1 cell CPT
CN(C)c1ccc(NC(=O)CCSc2nc(-c3ccco3)cc(C(F)(F)F)n2)cc1,18.4µM*,x,x,x,u
CCOC(=O)CN(C)C(=O)CCc1nnc(-c2ccc(-c3ccccc3)cc2)o1,u,-14.5%,0.9%,9.5,u
O=C(c1cc2ccccc2[nH]1)N(Cc1cccnc1)CC1CCCN(C2CCCCC2)C1 (stereo not given),u,-14.4%,-29.9%,-9.0,u
CC(=O)C(Sc1nccc(-c2cccs2)n1)C(C)=O,18.4µM*,19.2%,24.6%,-5.4,u
CC(=O)Nc1ccc(S(=O)(=O)Nc2cccc(-n3c(C)nc4ccccc4c3=O)c2)cc1,-8.5%,-1.5%,3.9%,-11.2,-3.8%
CC1=NN(c2ccccc2)C(=O)C1N=Nc1ccccc1 (stereo not given),-20.9%,21.9%,3.5%,-7.2,6.8%
Cc1ccc(Cn2c(=O)c3cccnc3n(CC(=O)Nc3cccc(C(F)(F)F)c3)c2=O)cc1,16.4µM*,-11.9%,-17.4%,-8.7,u
Cc1nc2ccccc2n1CCc1nc2c3ccccc3nc(=S)n2[nH]1,-21.1%,3.8%,4.2%,33.2,-12.6%
CN(Cc1ccccc1)C(=O)COC(=O)c1cc([N+](=O)[O-])ccc1N1CCOCC1,u,2.2%,-8.1%,-6.6,-2.9%
CCc1ccccc1NC(=O)CN1CCN(C(=O)CCC(=O)N2CCC(c3ccccc3)=N2)CC1,25.9µM*,-2.0%,-1.3%,-6.6,14.6µM*
CCOC(=O)c1ccc(Oc2coc3cc(O)ccc3c2=O)cc1,-7.8%,-4.5%,0.0%,16.3,-10.8%
O=C(N/N=C/c1ccc(Cl)cc1)c1cc(-c2cccnc2)nc2ccccc12,7.31µM*,u,u,42.5,u
CCOC(=O)c1[nH]c2cc(OC)c(OC)cc2c1NC(=O)C(C)N1CCN(Cc2ccccc2)CC1 (stereo not given),18.4µM*,-16.5%,-6.2%,-17.6,u
OC(CN1CCN(c2cccc(C(F)(F)F)c2)CC1)c1c[nH]c2ccccc12 (stereo not given),23.1µM*,u,u,0.5,u
COc1ccccc1C1CN(Cc2cccn2-c2ncccn2)Cc2ccccc2O1 (stereo not given),-90.0%,x,x,x,-10.1%[9.04 µM]
Cc1c(C(=O)OCC(C)C)[nH]c2c1C(=O)CC(c1ccco1)C2 (stereo not given),0.82µM*,1.46µM*,1.16µM*,55.0,0.82µM*
CCOc1ccc(NC(=O)CCCNC(=O)Cn2cnc3sc(C)c(C)c3c2=O)cc1,-24.5%,u,u,8.8,1.0%
Cc1ccc(OCCN2C(=O)c3ccccc3C2=O)cc1,3.5%,3.8%,10.6%,27.1,9.6%
O=C(c1ccoc1)N1CCN(c2cc(-c3cccnc3)nc3cc(-c4cccc(Cl)c4)nn23)CC1,7.31µM*,-3.2%,-3.2%,u,18.4µM*
Cc1oc(C(C)(C)C)cc1C(N)=O,-14.2%,-6.6%,-0.3%,25.2,18.8%
COC(=O)[C@@]12CCCN1[C@H](c1ccc(-c3ccccc3)cc1)[C@@H]1C(=O)N(C)C(=O)[C@@H]12,18.4µM*,-0.1%,-1.4%,29.1,23.1µM*
COc1cc(/C=N/NC(=O)c2ccc(COc3cc(C)ccc3C(C)C)cc2)cc(OC)c1O,13µM*,20.6µM*,20.6µM*,-4.8,16.4µM*
CCc1cccc(OCC2Cn3c(nc4c3c(=O)[nH]c(=O)n4C)O2)c1 (stereo not given),u,2.8%,3.0%,46.6,8.2µM*
COCCNc1nc2sc3c(c2c(=O)n1Cc1ccco1)CCCCC3,16.4µM*,-25.0%,u,11.5,13µM*
OCCN1CCN(c2nc(NCc3ccco3)c3ccccc3n2)CC1,-14.2%,-7.7%,-6.7%,-15.6,-25.8%
